Source: article PMC12820563, “FoxP3 forms a head-to-head dimer in vivo and stabilizes its multimerization on adjacent microsatellites”
The full ranking holds about 16,000 sequences; the median of “rpm ratio (pull-down/input)” is about 0.94, and the highest 2% start at about 1.7. Shown is part of a subset that was picked to be rich in the highest values.

target: T1, MBP-FoxP1dN (Mus musculus, UniProt P58462 326-579); assay: PD-seq (MBP pull-down with sequencing); 20 mM Tris-HCl pH 7.5, 100 mM NaCl, 1.5 mM MgCl2, 0.4 uM protein, 0.1 uM dsDNA library, 30 min, room temperature, amylose pull-down; high values mean tight binding; conditions: protein: recombinant; tags: His6-MBP; chain copies: 2; dsDNA, one strand shown
T1 sequence: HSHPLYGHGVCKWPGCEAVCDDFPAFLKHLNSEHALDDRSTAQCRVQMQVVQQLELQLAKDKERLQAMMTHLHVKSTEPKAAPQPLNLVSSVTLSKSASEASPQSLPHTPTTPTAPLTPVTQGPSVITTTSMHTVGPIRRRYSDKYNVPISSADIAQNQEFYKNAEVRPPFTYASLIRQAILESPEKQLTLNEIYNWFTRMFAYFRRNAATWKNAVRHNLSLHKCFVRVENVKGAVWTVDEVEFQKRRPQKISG
How it was run: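 A degenerate double-stranded DNA library, filled in with Klenow, was added at 0.1 µM to 0.4 µM His6-MBP-tagged mouse FoxP3 or FoxP1 fragment lacking the N-terminus, expressed in E. coli. Incubation lasted 30 min at room temperature in Tris pH 7.5 buffer with NaCl and MgCl2, after which complexes were collected on amylose resin, washed three times, digested with proteinase K to free the DNA, barcoded by PCR and sequenced by Illumina. Binding is the pooled-replicate reads-per-million enrichment of pull-down over input.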

Sequence	binding signal
GATGATTGTTCTCCCAGCTGATGAATTTTGAACTTCGAGTAAACAAATTTTCCTAATCTTTCTGTTCAAGCGCCATCTAC	0.94 RPM ratio (pull-down/input)
GATGATTGTTCTCCCAGCTGATGAATTACACAAATCGAGTAAACAAATTTTCCTAATCTTTCTGTTCAAGCGCCATCTAC	1.77 RPM ratio (pull-down/input)
GATGATTGTTCTCCCAGCTGATGAATTCTTTCAATCGAGTAAACAAATTTTCCTAATCTTTCTGTTCAAGCGCCATCTAC	0.972 RPM ratio (pull-down/input)
GATGATTGTTCTCCCAGCTGATGAATTTTTTGACTCGAGTAAACAAATTTTCCTAATCTTTCTGTTCAAGCGCCATCTAC	0.935 RPM ratio (pull-down/input)
GATGATTGTTCTCCCAGCTGATGAATTATGTGAATCGAGTAAACAAATTTTCCTAATCTTTCTGTTCAAGCGCCATCTAC	1.14 RPM ratio (pull-down/input)
GATGATTGTTCTCCCAGCTGATGAATTATTGATGTCGAGTAAACAAATTTTCCTAATCTTTCTGTTCAAGCGCCATCTAC	1.85 RPM ratio (pull-down/input)
GATGATTGTTCTCCCAGCTGATGAATTAGGTATATCGAGTAAACAAATTTTCCTAATCTTTCTGTTCAAGCGCCATCTAC	0.972 RPM ratio (pull-down/input)
GATGATTGTTCTCCCAGCTGATGAATTTACTAAGTCGAGTAAACAAATTTTCCTAATCTTTCTGTTCAAGCGCCATCTAC	1.29 RPM ratio (pull-down/input)
GATGATTGTTCTCCCAGCTGATGAATTTACAATATCGAGTAAACAAATTTTCCTAATCTTTCTGTTCAAGCGCCATCTAC	1.63 RPM ratio (pull-down/input)
GATGATTGTTCTCCCAGCTGATGAATTATAAGTATCGAGTAAACAAATTTTCCTAATCTTTCTGTTCAAGCGCCATCTAC	1.19 RPM ratio (pull-down/input)
GATGATTGTTCTCCCAGCTGATGAATTGTTGCACTCGAGTAAACAAATTTTCCTAATCTTTCTGTTCAAGCGCCATCTAC	1.76 RPM ratio (pull-down/input)
GATGATTGTTCTCCCAGCTGATGAATTCTTCATCTCGAGTAAACAAATTTTCCTAATCTTTCTGTTCAAGCGCCATCTAC	0.813 RPM ratio (pull-down/input)
GATGATTGTTCTCCCAGCTGATGAATTAGACAGTTCGAGTAAACAAATTTTCCTAATCTTTCTGTTCAAGCGCCATCTAC	0.913 RPM ratio (pull-down/input)
GATGATTGTTCTCCCAGCTGATGAATTACACAGATCGAGTAAACAAATTTTCCTAATCTTTCTGTTCAAGCGCCATCTAC	1.18 RPM ratio (pull-down/input)
GATGATTGTTCTCCCAGCTGATGAATTCGGGTAGTCGAGTAAACAAATTTTCCTAATCTTTCTGTTCAAGCGCCATCTAC	0.855 RPM ratio (pull-down/input)
GATGATTGTTCTCCCAGCTGATGAATTGCGATTTTCGAGTAAACAAATTTTCCTAATCTTTCTGTTCAAGCGCCATCTAC	1.25 RPM ratio (pull-down/input)
GATGATTGTTCTCCCAGCTGATGAATTTTTTGCTTCGAGTAAACAAATTTTCCTAATCTTTCTGTTCAAGCGCCATCTAC	0.938 RPM ratio (pull-down/input)
GATGATTGTTCTCCCAGCTGATGAATTCGATCCGTCGAGTAAACAAATTTTCCTAATCTTTCTGTTCAAGCGCCATCTAC	0.886 RPM ratio (pull-down/input)
GATGATTGTTCTCCCAGCTGATGAATTCCCTGATTCGAGTAAACAAATTTTCCTAATCTTTCTGTTCAAGCGCCATCTAC	0.807 RPM ratio (pull-down/input)
GATGATTGTTCTCCCAGCTGATGAATTTGCTGTTTCGAGTAAACAAATTTTCCTAATCTTTCTGTTCAAGCGCCATCTAC	1.33 RPM ratio (pull-down/input)
GATGATTGTTCTCCCAGCTGATGAATTGTTGATTTCGAGTAAACAAATTTTCCTAATCTTTCTGTTCAAGCGCCATCTAC	2.42 RPM ratio (pull-down/input)

Sequence	binding signal
GATGATTGTTCTCCCAGCTGATGAATTCCTGTTGTCGAGTAAACAAATTTTCCTAATCTTTCTGTTCAAGCGCCATCTAC	2.34 RPM ratio (pull-down/input)
GATGATTGTTCTCCCAGCTGATGAATTTATTTGTTCGAGTAAACAAATTTTCCTAATCTTTCTGTTCAAGCGCCATCTAC	2.15 RPM ratio (pull-down/input)
GATGATTGTTCTCCCAGCTGATGAATTTCATCTATCGAGTAAACAAATTTTCCTAATCTTTCTGTTCAAGCGCCATCTAC	0.877 RPM ratio (pull-down/input)
GATGATTGTTCTCCCAGCTGATGAATTCATCGTCTCGAGTAAACAAATTTTCCTAATCTTTCTGTTCAAGCGCCATCTAC	0.784 RPM ratio (pull-down/input)
GATGATTGTTCTCCCAGCTGATGAATTAATTATGTCGAGTAAACAAATTTTCCTAATCTTTCTGTTCAAGCGCCATCTAC	1.07 RPM ratio (pull-down/input)
GATGATTGTTCTCCCAGCTGATGAATTCGACATATCGAGTAAACAAATTTTCCTAATCTTTCTGTTCAAGCGCCATCTAC	0.996 RPM ratio (pull-down/input)
GATGATTGTTCTCCCAGCTGATGAATTATGTATCTCGAGTAAACAAATTTTCCTAATCTTTCTGTTCAAGCGCCATCTAC	1.45 RPM ratio (pull-down/input)
GATGATTGTTCTCCCAGCTGATGAATTTCAGCTGTCGAGTAAACAAATTTTCCTAATCTTTCTGTTCAAGCGCCATCTAC	0.889 RPM ratio (pull-down/input)
GATGATTGTTCTCCCAGCTGATGAATTATTGACATCGAGTAAACAAATTTTCCTAATCTTTCTGTTCAAGCGCCATCTAC	2 RPM ratio (pull-down/input)
GATGATTGTTCTCCCAGCTGATGAATTTCCTGCGTCGAGTAAACAAATTTTCCTAATCTTTCTGTTCAAGCGCCATCTAC	0.938 RPM ratio (pull-down/input)
GATGATTGTTCTCCCAGCTGATGAATTATGCCACTCGAGTAAACAAATTTTCCTAATCTTTCTGTTCAAGCGCCATCTAC	1.06 RPM ratio (pull-down/input)
GATGATTGTTCTCCCAGCTGATGAATTATTATTGTCGAGTAAACAAATTTTCCTAATCTTTCTGTTCAAGCGCCATCTAC	3.2 RPM ratio (pull-down/input)
GATGATTGTTCTCCCAGCTGATGAATTTTATTACTCGAGTAAACAAATTTTCCTAATCTTTCTGTTCAAGCGCCATCTAC	1.01 RPM ratio (pull-down/input)
GATGATTGTTCTCCCAGCTGATGAATTTTAGGGGTCGAGTAAACAAATTTTCCTAATCTTTCTGTTCAAGCGCCATCTAC	0.805 RPM ratio (pull-down/input)
GATGATTGTTCTCCCAGCTGATGAATTATGTGTGTCGAGTAAACAAATTTTCCTAATCTTTCTGTTCAAGCGCCATCTAC	1.4 RPM ratio (pull-down/input)
GATGATTGTTCTCCCAGCTGATGAATTCAGGTTGTCGAGTAAACAAATTTTCCTAATCTTTCTGTTCAAGCGCCATCTAC	1 RPM ratio (pull-down/input)
GATGATTGTTCTCCCAGCTGATGAATTGTCAATATCGAGTAAACAAATTTTCCTAATCTTTCTGTTCAAGCGCCATCTAC	2.23 RPM ratio (pull-down/input)
GATGATTGTTCTCCCAGCTGATGAATTCTTAATATCGAGTAAACAAATTTTCCTAATCTTTCTGTTCAAGCGCCATCTAC	1.08 RPM ratio (pull-down/input)
GATGATTGTTCTCCCAGCTGATGAATTTTGTACTTCGAGTAAACAAATTTTCCTAATCTTTCTGTTCAAGCGCCATCTAC	0.97 RPM ratio (pull-down/input)
GATGATTGTTCTCCCAGCTGATGAATTACAATAATCGAGTAAACAAATTTTCCTAATCTTTCTGTTCAAGCGCCATCTAC	1.83 RPM ratio (pull-down/input)
GATGATTGTTCTCCCAGCTGATGAATTTTTTTACTCGAGTAAACAAATTTTCCTAATCTTTCTGTTCAAGCGCCATCTAC	0.958 RPM ratio (pull-down/input)

Sequence	binding signal
GATGATTGTTCTCCCAGCTGATGAATTATATATATCGAGTAAACAAATTTTCCTAATCTTTCTGTTCAAGCGCCATCTAC	1.16 RPM ratio (pull-down/input)
GATGATTGTTCTCCCAGCTGATGAATTCATCCACTCGAGTAAACAAATTTTCCTAATCTTTCTGTTCAAGCGCCATCTAC	0.832 RPM ratio (pull-down/input)
GATGATTGTTCTCCCAGCTGATGAATTGGTATTATCGAGTAAACAAATTTTCCTAATCTTTCTGTTCAAGCGCCATCTAC	1.9 RPM ratio (pull-down/input)
GATGATTGTTCTCCCAGCTGATGAATTTATTGTGTCGAGTAAACAAATTTTCCTAATCTTTCTGTTCAAGCGCCATCTAC	1.88 RPM ratio (pull-down/input)
GATGATTGTTCTCCCAGCTGATGAATTGACGCCATCGAGTAAACAAATTTTCCTAATCTTTCTGTTCAAGCGCCATCTAC	1.24 RPM ratio (pull-down/input)
GATGATTGTTCTCCCAGCTGATGAATTGATGATCTCGAGTAAACAAATTTTCCTAATCTTTCTGTTCAAGCGCCATCTAC	0.99 RPM ratio (pull-down/input)
GATGATTGTTCTCCCAGCTGATGAATTCTCTTATTCGAGTAAACAAATTTTCCTAATCTTTCTGTTCAAGCGCCATCTAC	0.995 RPM ratio (pull-down/input)
GATGATTGTTCTCCCAGCTGATGAATTCAGCACTTCGAGTAAACAAATTTTCCTAATCTTTCTGTTCAAGCGCCATCTAC	0.847 RPM ratio (pull-down/input)
GATGATTGTTCTCCCAGCTGATGAATTGTAGTGCTCGAGTAAACAAATTTTCCTAATCTTTCTGTTCAAGCGCCATCTAC	1.04 RPM ratio (pull-down/input)
GATGATTGTTCTCCCAGCTGATGAATTGCATTCTTCGAGTAAACAAATTTTCCTAATCTTTCTGTTCAAGCGCCATCTAC	1.61 RPM ratio (pull-down/input)
GATGATTGTTCTCCCAGCTGATGAATTGCTCTTCTCGAGTAAACAAATTTTCCTAATCTTTCTGTTCAAGCGCCATCTAC	0.889 RPM ratio (pull-down/input)
GATGATTGTTCTCCCAGCTGATGAATTCTACACATCGAGTAAACAAATTTTCCTAATCTTTCTGTTCAAGCGCCATCTAC	1.06 RPM ratio (pull-down/input)
GATGATTGTTCTCCCAGCTGATGAATTTACTATTTCGAGTAAACAAATTTTCCTAATCTTTCTGTTCAAGCGCCATCTAC	1.55 RPM ratio (pull-down/input)
GATGATTGTTCTCCCAGCTGATGAATTGAGATCATCGAGTAAACAAATTTTCCTAATCTTTCTGTTCAAGCGCCATCTAC	0.904 RPM ratio (pull-down/input)
GATGATTGTTCTCCCAGCTGATGAATTTTATACATCGAGTAAACAAATTTTCCTAATCTTTCTGTTCAAGCGCCATCTAC	1.09 RPM ratio (pull-down/input)
GATGATTGTTCTCCCAGCTGATGAATTATGTAATTCGAGTAAACAAATTTTCCTAATCTTTCTGTTCAAGCGCCATCTAC	1.31 RPM ratio (pull-down/input)
GATGATTGTTCTCCCAGCTGATGAATTTGTATCATCGAGTAAACAAATTTTCCTAATCTTTCTGTTCAAGCGCCATCTAC	1.51 RPM ratio (pull-down/input)
GATGATTGTTCTCCCAGCTGATGAATTCAGAAACTCGAGTAAACAAATTTTCCTAATCTTTCTGTTCAAGCGCCATCTAC	0.844 RPM ratio (pull-down/input)
GATGATTGTTCTCCCAGCTGATGAATTCTGTGGATCGAGTAAACAAATTTTCCTAATCTTTCTGTTCAAGCGCCATCTAC	0.956 RPM ratio (pull-down/input)
GATGATTGTTCTCCCAGCTGATGAATTAACCTGCTCGAGTAAACAAATTTTCCTAATCTTTCTGTTCAAGCGCCATCTAC	0.79 RPM ratio (pull-down/input)
GATGATTGTTCTCCCAGCTGATGAATTATGAGTCTCGAGTAAACAAATTTTCCTAATCTTTCTGTTCAAGCGCCATCTAC	0.886 RPM ratio (pull-down/input)
